Reference: PubChem BioAssay (NCATS)
Results filed as inconclusive are left out. A call without a number means that no potency is given here. Values without a mark were called inactive. Active and inactive are the calls of the source. Calls come from the whole dose curve; as a rule, active = well fitted curve in the direction sought with a large enough effect; inconclusive = small, poorly fitted or top-dose-only effect, or another doubt; inactive = no such curve, though single readings can be large; an effect the other way counts as inactive or inconclusive.

Key:
[1] = molecular target: Rap guanine nucleotide exchange factor 3 (Homo sapiens) (UniProt O95398); test: Confirmatory qHTS for agonist of cAMP-regulated guanine nucleotide exchange factor 3 (EPAC1) (AID 1645881);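 note: EPAC1 catalysed release of BODIPY-GDP from Rap1B seen as fluorescence loss; nearly all actives have a fitted effect of over 75% in size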
[2] = molecular target: Rap guanine nucleotide exchange factor 4 (Homo sapiens) (UniProt Q8WZA2); test: Confirmatory qHTS for agonist of cAMP-regulated guanine nucleotide exchange factor 4 (EPAC2) (AID 1645884);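 note: nucleotide exchange releases bodipy-GDP from Rap1 and this lowers its fluorescence; nearly all actives have a fitted effect of over 65% in size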
[3] = molecular target: Rap guanine nucleotide exchange factor 4 (Homo sapiens) (UniProt Q8WZA2); test: Confirmatory qHTS for antagonist of cAMP-regulated guanine nucleotide exchange factor 4 (EPAC2) (AID 1645885); note: nearly all actives have a fitted effect of over 25% in size; note: potency is the fitted concentration of half-maximal effect
[4] = molecular target: Rap guanine nucleotide exchange factor 3 (Homo sapiens) (UniProt O95398); test: Counterscreen qHTS for agonist of cAMP-regulated guanine nucleotide exchange factor 3 (EPAC1) (AID 1645889); note: nearly all actives have a fitted effect of over 40% in size
How it was run: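 Rap1B-BODIPY-GDP 250 nM + GDP 50 uM; cpds 7-pt, final 9.74 nM–152 uM (activator mode) or from 7.32 nM upwards (inhibitor mode); RT; FI 480/540 nm at 5 and 30 min, then ± cAMP, reread.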

Rap guanine nucleotide exchange factor 4 (Homo sapiens), sequence (Q8WZA2 whole entry, looked up): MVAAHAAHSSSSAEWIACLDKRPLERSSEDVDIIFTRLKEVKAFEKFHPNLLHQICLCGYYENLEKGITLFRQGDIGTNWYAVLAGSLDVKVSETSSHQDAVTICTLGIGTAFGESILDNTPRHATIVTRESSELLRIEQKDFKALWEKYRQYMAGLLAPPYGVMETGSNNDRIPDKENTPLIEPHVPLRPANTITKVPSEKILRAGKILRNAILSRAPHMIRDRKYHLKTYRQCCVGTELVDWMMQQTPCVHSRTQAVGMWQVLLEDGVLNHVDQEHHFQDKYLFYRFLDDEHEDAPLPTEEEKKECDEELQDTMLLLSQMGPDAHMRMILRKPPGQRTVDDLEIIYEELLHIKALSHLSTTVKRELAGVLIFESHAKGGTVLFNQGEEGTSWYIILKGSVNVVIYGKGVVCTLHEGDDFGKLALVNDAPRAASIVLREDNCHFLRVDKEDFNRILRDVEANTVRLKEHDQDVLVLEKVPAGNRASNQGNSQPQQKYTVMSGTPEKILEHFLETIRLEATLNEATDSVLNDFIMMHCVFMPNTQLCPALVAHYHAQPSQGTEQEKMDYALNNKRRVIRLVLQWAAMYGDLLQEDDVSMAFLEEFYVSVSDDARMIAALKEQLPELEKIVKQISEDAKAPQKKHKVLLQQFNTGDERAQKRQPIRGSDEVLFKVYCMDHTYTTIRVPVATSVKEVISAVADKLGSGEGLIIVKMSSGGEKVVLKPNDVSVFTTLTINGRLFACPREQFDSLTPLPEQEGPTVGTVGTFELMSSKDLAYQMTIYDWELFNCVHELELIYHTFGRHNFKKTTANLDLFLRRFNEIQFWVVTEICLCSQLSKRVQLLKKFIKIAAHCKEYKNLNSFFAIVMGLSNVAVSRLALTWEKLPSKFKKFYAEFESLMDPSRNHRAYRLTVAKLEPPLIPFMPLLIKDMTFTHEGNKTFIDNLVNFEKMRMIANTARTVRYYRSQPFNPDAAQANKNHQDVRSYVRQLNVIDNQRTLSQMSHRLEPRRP
Rap guanine nucleotide exchange factor 3 (Homo sapiens), sequence (O95398 whole entry, looked up): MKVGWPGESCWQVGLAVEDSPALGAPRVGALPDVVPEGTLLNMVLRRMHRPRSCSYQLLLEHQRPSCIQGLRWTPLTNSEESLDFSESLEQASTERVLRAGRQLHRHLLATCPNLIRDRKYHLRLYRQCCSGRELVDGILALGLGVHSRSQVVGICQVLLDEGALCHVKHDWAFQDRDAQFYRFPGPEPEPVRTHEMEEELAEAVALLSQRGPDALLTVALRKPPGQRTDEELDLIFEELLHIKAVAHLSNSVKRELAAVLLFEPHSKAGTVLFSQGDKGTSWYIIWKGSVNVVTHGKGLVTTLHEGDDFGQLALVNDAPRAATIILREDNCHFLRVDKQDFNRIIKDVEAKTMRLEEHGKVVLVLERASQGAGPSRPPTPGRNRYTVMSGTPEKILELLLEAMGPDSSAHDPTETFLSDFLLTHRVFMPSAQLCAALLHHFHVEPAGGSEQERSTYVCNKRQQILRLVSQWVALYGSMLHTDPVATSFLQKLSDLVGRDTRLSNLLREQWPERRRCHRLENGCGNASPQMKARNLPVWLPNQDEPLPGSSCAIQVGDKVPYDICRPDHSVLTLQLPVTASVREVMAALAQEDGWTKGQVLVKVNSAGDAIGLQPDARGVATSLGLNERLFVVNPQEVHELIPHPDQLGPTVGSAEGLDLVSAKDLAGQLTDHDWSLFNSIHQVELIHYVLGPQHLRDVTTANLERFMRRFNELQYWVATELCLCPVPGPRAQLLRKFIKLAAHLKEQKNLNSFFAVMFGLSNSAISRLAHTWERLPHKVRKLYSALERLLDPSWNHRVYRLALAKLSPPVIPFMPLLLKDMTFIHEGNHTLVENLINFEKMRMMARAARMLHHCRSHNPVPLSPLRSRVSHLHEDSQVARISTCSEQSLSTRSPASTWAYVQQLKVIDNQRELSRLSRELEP

CC(=O)Nc1ccc(NC(=S)NC(=O)/C=C/c2ccco2)cc1
Potency [1]: inactive
Potency [2]: inactive
Potency [3]: inactive
Potency [4]: inactive

FC(F)(F)c1cccc(CN2CCC(c3cc(-c4cccs4)n[nH]3)CC2)c1
Potency [1]: inactive
Potency [2]: inactive
Potency [3]: inactive
Potency [4]: inactive

CCC(C)(C)c1ccc(OCC(=O)N(C)C)c(C(C)(C)CC)c1
Potency [1]: inactive
Potency [2]: inactive
Potency [3]: 67.5 µM (active)
Potency [4]: inactive

COCOCCn1cc(CN2CCS(=O)(=O)N(Cc3ccc(-c4ccc(OC)cc4)cc3)C(CC(C)C)C2=O)nn1 (stereo unspecified)
Potency [1]: inactive
Potency [2]: inactive
Potency [3]: inactive
Potency [4]: inactive

CCC(NC(=O)c1ccccc1NC(=O)c1ccco1)C(=O)NNC(=O)c1ccc(OC)cc1 (stereo unspecified)
Potency [1]: inactive
activation [2]: 0.808% [at 17.1 µM, percent relative to cAMP agonist control]
Potency [3]: inactive
activation [4]: 9.27% [at 30.8 µM]

COc1ccc(N2C(=O)Cc3cc(OC)c(OC)cc3C2c2ccc(F)cc2)cc1 (stereo unspecified)
Potency [1]: inactive
Potency [2]: inactive
Potency [3]: inactive
Potency [4]: inactive

Cc1cc2c(cc1C)C(c1ccccc1OC(C)C)CC(=O)N2 (stereo unspecified)
Potency [1]: inactive
Potency [2]: inactive
Potency [3]: 33.8 µM (active)
Potency [4]: inactive

CNC(=O)c1ccc(Nc2nnc(-c3ccc(O)cc3)c3ccccc23)cc1
Potency [1]: inactive
Potency [2]: inactive
Potency [3]: inactive
Potency [4]: inactive

Cc1oc2ccc(O)c(CN(C)Cc3ccccc3)c2c1C(=O)Nc1cccc(C(F)(F)F)c1
Potency [1]: inactive
Potency [2]: inactive
Potency [3]: inactive
Potency [4]: inactive

CC(C)(C)Cc1c(-c2ccco2)nc2ccc(Cl)cn12
Potency [1]: inactive
activation [2]: 1.87% [at 17.1 µM, percent relative to cAMP agonist control]
Potency [3]: inactive
activation [4]: 3.65% [at 30.8 µM]

CC(=O)N(CCC(c1ccco1)C(C)C)Cc1ccc(Cl)cc1 (stereo unspecified)
Potency [1]: inactive
Potency [2]: inactive
Potency [3]: inactive
Potency [4]: inactive

Cc1ccc(NS(=O)(=O)c2cccc(C(=O)OCC(=O)NCc3ccco3)c2)cc1
Potency [1]: inactive
Potency [2]: inactive
Potency [3]: inactive
Potency [4]: inactive

COCc1nc2ccccc2n1Cc1ccc(C(C)(C)C)cc1
Potency [1]: inactive
Potency [2]: inactive
Potency [3]: inactive
Potency [4]: inactive

Cc1ccnc(NC(=O)C2CCN(S(=O)(=O)c3cccc(C(F)(F)F)c3)CC2)c1
Potency [1]: inactive
Potency [2]: inactive
Potency [3]: inactive
Potency [4]: inactive

C/C(=N\NS(=O)(=O)c1ccc(C(C)(C)C)cc1)c1ccccc1
Potency [1]: inactive
activation [2]: 13.7% [at 17.1 µM, percent relative to cAMP agonist control]
Potency [3]: inactive
activation [4]: 25% [at 30.8 µM]

CCCn1c(/C=C/c2ccco2)nc2ccccc21
Potency [1]: inactive
activation [2]: -2.96% [at 17.1 µM, percent relative to cAMP agonist control]
Potency [3]: inactive
activation [4]: 26.1% [at 30.8 µM]

CN(CC(=O)Nc1ccc(F)cc1)C(=O)COC(=O)C1CCN(c2ccc(C(F)(F)F)cn2)CC1
Potency [1]: inactive
Potency [2]: inactive
Potency [3]: inactive
Potency [4]: inactive

CCc1nc2ccc(C(=O)Nc3ccc(NC(C)=O)cc3)cn2c1N(C)CCC(C)C
Potency [1]: inactive
Potency [2]: inactive
Potency [3]: inactive
Potency [4]: inactive

CCn1cc(CN2CCc3c([nH]c4ccccc34)C2c2cccc(OC)c2)c(C)n1 (stereo unspecified)
Potency [1]: inactive
activation [2]: -1.07% [at 17.1 µM, percent relative to cAMP agonist control]
Potency [3]: inactive
activation [4]: 8.44% [at 30.8 µM]

COc1ccc2sc(-c3ccc(SC)cc3)c(C#CC(C)(C)O)c2c1
Potency [1]: inactive
Potency [2]: inactive
Potency [3]: inactive
Potency [4]: inactive

OC(c1ccccc1)(c1nc(-c2cccc(C(F)(F)F)c2)cs1)C(F)(F)F (stereo unspecified)
Potency [1]: inactive
Potency [2]: inactive
Potency [3]: inactive
Potency [4]: inactive

CC(C)C(=O)Nc1nc2c(s1)CC(C(C)(C)C)CC2 (stereo unspecified)
Potency [1]: inactive
Potency [2]: inactive
Potency [3]: inactive
Potency [4]: inactive

CCO[C@H]1OC(C(=O)NCc2ccccc2)=C[C@@H](c2ccc(C(F)(F)F)cc2)[C@@H]1CCCO
Potency [1]: inactive
Potency [2]: inactive
Potency [3]: inactive
Potency [4]: inactive

CCCCC[C@H](C)N1C[C@@H](COCc2ccccc2)Oc2cc(N3CC[C@@H](O)C3)ccc2S1(=O)=O
Potency [1]: inactive
activation [2]: 6.13% [at 17.1 µM, percent relative to cAMP agonist control]
Potency [3]: inactive
activation [4]: 5.17% [at 30.8 µM]
